According to PubChem BioAssay (NCATS):
Records with an inconclusive call do not appear. A call without a number means that no potency is given here. The source made the active and inactive calls. The call rests on the fitted dose curve; in most records, active means well fitted curve in the direction sought with a large enough effect; inconclusive means small, poorly fitted or top-dose-only effect, or another doubt; inactive means no such curve, though single readings can be large; an effect the other way counts as inactive or inconclusive.

How the values were obtained:
[1] = MultiTox-Fluor Cytotoxicity Assay - LYMP1-003 - Dead Cells (AID 961); conditions: LYMP1-003 lymphoblastoid cells, dead-cell protease fluorescence; series mostly up to 92.2 µM;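 further: cells exposed to compound for 16 h at 37 °C; nearly all actives have a fitted effect of over 70% in size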; further: potency means the concentration at half of the fitted maximal effect
Summary of the method: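 Human lymphoblastoid LYMP1-003 cells (2500/well) were treated with compounds for 16 hr at 37 C in complete medium. Dead-cell protease release was read by bis-AAF-R110 fluorescence (Ex/Em 485/520). AC50 came from Hill fits, normalized to DMSO and 15 uM tetraoctylammonium bromide.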

[2] = MultiTox-Fluor Cytotoxicity Assay - LYMP1-003 - Live Cells (AID 962); conditions: LYMP1-003 lymphoblastoid cells, MultiTox-Fluor live-cell protease fluorescence; series mostly up to 92.2 µM;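 further: cells exposed to compound for 16 hours at 37 °C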; further: potency means the concentration at half of the fitted maximal effect
Summary of the method: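 Readout: live-cell fluorescence (Ex/Em=405/510) from GF-AFC cleavage after 60 min MultiTox-Fluor reagent at room temperature. Lymphoblastoid LYMP1-003 cells, 16 hr compound treatment, 37 C. Concentration-response fitted to standard Hill equation for AC50.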

[3] = Cell Viability - LYMP1-003 - Assay at 24 hr (AID 963); conditions: LYMP1-003 lymphoblastoid cell viability; series mostly up to 92.2 µM; further: potency means the concentration at half of the fitted maximal effect
Summary of the method: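 CellTiter-Glo luminescence (intracellular ATP) read after 24 hr, 37 C compound exposure of 2500 LYMP1-003 human lymphoblastoid cells/well in complete medium; qHTS concentration series; AC50 via standard Hill equation.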

[4] = Cell Viability - LYMP1-003 - Assay at 40 hr (AID 964); conditions: LYMP1-003 lymphoblastoid viability; series mostly up to 92.2 µM; further: nearly all actives have a fitted effect of over 60% in size; further: potency means the concentration at half of the fitted maximal effect
Summary of the method: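 LYMP1-003 lymphoblastoid cells, 2500/well; 5 hr preincubation, 40 hr compound exposure, 37 C; CellTiter-Glo 30 min RT; luminescence; Hill-fit AC50. Positive control tetraoctylammonium bromide.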

[5] = Cell Viability - LYMP2-003 (AID 965); conditions: LYMP2-003 lymphoblastoid cell viability; series mostly up to 92.2 µM;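 further: cells exposed to compounds for 24 h before reading; nearly all actives have a fitted effect of over 50% in size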; further: potency means the concentration at half of the fitted maximal effect
Summary of the method: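 qHTS, human lymphoblastoid line, 2500 cells/well, complete medium. 24 h drug, 37 C. ATP-based luminescent readout; Hill-fit AC50.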

[6] = Cell Viability - LYMP2-004 (AID 966); conditions: LYMP2-004 lymphoblastoid cell viability, qHTS; series mostly up to 92.2 µM; further: nearly all actives have a fitted effect of over 65% in size; further: potency means the concentration at half of the fitted maximal effect
Summary of the method: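 Luminescent ATP read-out (CellTiter-Glo, 30 min RT) after 24 hr compound exposure at 37 C; 2500 lymphoblastoid cells/well, complete medium. Decrease in ATP = cytotoxicity; AC50 from standard Hill model.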

[7] = Cell Viability - LYMP2-005 (AID 967); conditions: LYMP2-005 lymphoblastoid cell viability; series mostly up to 92.2 µM
Summary of the method: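 Luciferase-based ATP quantitation served as the viability measure in human lymphoblastoid LYMP2-005 cells exposed to test compounds for 24 h at 37 C in complete culture medium. Potency (AC50) was obtained by fitting concentration-response curves with the Hill equation.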

[8] = Cell Viability - LYMP2-011 (AID 969); conditions: LYMP2-011 lymphoblastoid cells viability; series mostly up to 92.2 µM; further: nearly all actives have a fitted effect of over 60% in size; further: potency means the concentration at half of the fitted maximal effect
Summary of the method: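 Luminescent ATP read-out (CellTiter-Glo, 30 min RT) after 24 hr compound exposure at 37 C in human lymphoblastoid cells, 2500 cells/well. Decreasing ATP indicates cytotoxicity; AC50 from standard Hill fit.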

[9] = Cell Viability - LYMP2-013 (AID 970); conditions: LYMP2-013 lymphoblastoid cells viability; series mostly up to 92.2 µM; further: nearly all actives have a fitted effect of over 55% in size; further: potency means the concentration at half of the fitted maximal effect
Summary of the method: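 CellTiter-Glo luminescence (cellular ATP) read after 30 min at RT. Cells: human lymphoblastoid line, 2500/well, 24 hr compound exposure at 37 C. Tetraoctylammonium bromide positive control; AC50 via standard Hill fit of qHTS titrations.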

[10] = Cell Viability - LYMP2-015 (AID 971); conditions: LYMP2-015 lymphoblastoid cell viability; series mostly up to 92.2 µM; further: nearly all actives have a fitted effect of over 55% in size; further: potency means the concentration at half of the fitted maximal effect
Summary of the method: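 qHTS cytotoxicity: 2500 cells/well, 5 hr 37 C, compound 24 hr 37 C, CellTiter-Glo 30 min RT, luminescence. Loss of ATP = toxicity; AC50 via standard Hill fit.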

Row | Compound | Potency [1] | Potency [2] | Potency [3] | Potency [4] | Potency [5] | Potency [6] | outcome [7] | Potency [8] | Potency [9] | Potency [10]
1 | Nc1ccc(Cl)cc1 | inactive | inactive | inactive | inactive | inactive | inactive | inactive | inactive | inactive | inactive
2 | CN(C)NC(=O)CCC(=O)O | inactive | inactive | inactive | inactive | inactive | inactive | inactive | inactive | inactive | inactive
3 | Nc1ccc(Cl)cc1N | inactive | inactive | inactive | inactive | inactive | – | inactive | inactive | inactive | –
4 | CCCCOC(=O)c1ccccc1C(=O)OCc1ccccc1 | inactive | inactive | inactive | inactive | inactive | inactive | inactive | inactive | inactive | inactive
5 | CC(C)(O)C(=O)Nc1ccc([N+](=O)[O-])c(C(F)(F)F)c1 | inactive | inactive | inactive | inactive | inactive | inactive | inactive | inactive | inactive | inactive
6 | CCOCCOC(C)=O | inactive | inactive | inactive | inactive | inactive | inactive | inactive | inactive | inactive | inactive
7 | O=[N+]([O-])c1c2ccccc2cc2ccccc12 | inactive | inactive | inactive | inactive | inactive | inactive | inactive | inactive | inactive | inactive
8 | CC(=O)[O][Hg][c]1ccccc1 | 2.51 µM (active) | 3.16 µM (active) | 3.16 µM (active) | 1.58 µM (active) | 1.58 µM (active) | 1 µM (active) | – | 1 µM (active) | 631 nM (active) | 631 nM (active)
9 | CCOP(=O)(NC(C)C)Oc1ccc(SC)c(C)c1 (stereo not given) | inactive | inactive | inactive | inactive | inactive | inactive | inactive | inactive | inactive | inactive
10 | O=C(O)COc1ccccc1 | inactive | inactive | inactive | inactive | inactive | inactive | inactive | inactive | inactive | inactive
11 | COc1ccc(C(c2ccc(OC)cc2)C(Cl)(Cl)Cl)cc1 | inactive | inactive | inactive | inactive | inactive | inactive | inactive | inactive | inactive | inactive
12 | CCCCC(CC)COC(=O)c1ccccc1C(=O)OCC(CC)CCCC (stereo not given) | inactive | inactive | inactive | inactive | inactive | inactive | inactive | inactive | inactive | inactive
13 | COC(C)(C)CCCC(C)C/C=C/C(C)=C/C(=O)OC(C)C (stereo not given) | inactive | inactive | inactive | inactive | inactive | inactive | inactive | inactive | inactive | inactive
14 | O=S(=O)(c1ccc(Cl)cc1)c1ccc(Cl)cc1 | inactive | inactive | inactive | inactive | inactive | inactive | inactive | inactive | inactive | inactive
15 | Nc1ccc(Sc2ccc(N)cc2)cc1 | inactive | inactive | inactive | inactive | inactive | inactive | inactive | inactive | inactive | inactive
16 | CCCCCCCCc1ccc(O)cc1 | inactive | inactive | inactive | – | inactive | inactive | inactive | inactive | inactive | inactive
17 | CN(C)[C@@H]1C(=O)C(C(N)=O)=C(O)[C@@]2(O)C(=O)C3=C(O)c4c(O)cccc4[C@@](C)(O)[C@H]3[C@H](O)[C@@H]12 | inactive | inactive | inactive | inactive | inactive | inactive | inactive | inactive | inactive | inactive
18 | O=C(O)C(Cl)Cl | inactive | inactive | inactive | inactive | inactive | inactive | inactive | inactive | inactive | inactive
19 | c1cc2ccc3cccc4ccc(c1)c2c34 | inactive | inactive | inactive | inactive | inactive | inactive | inactive | inactive | inactive | inactive
20 | OCCCBr | inactive | inactive | inactive | inactive | inactive | inactive | inactive | inactive | inactive | inactive
21 | Nc1ccc([N+](=O)[O-])cc1 | inactive | inactive | inactive | inactive | inactive | inactive | – | inactive | inactive | inactive
22 | O=[N+]([O-])c1c(Cl)c(Cl)cc(Cl)c1Cl | inactive | inactive | inactive | inactive | inactive | inactive | inactive | inactive | inactive | inactive
23 | C=CC(=O)NCNC(=O)C=C | inactive | inactive | inactive | inactive | inactive | inactive | inactive | inactive | inactive | inactive
24 | C1CCC(NC2CCCCC2)CC1 | inactive | inactive | inactive | inactive | inactive | inactive | inactive | inactive | inactive | inactive
25 | O=[N+]([O-])c1cc([N+](=O)[O-])c2ccccc2c1 | inactive | inactive | inactive | inactive | inactive | inactive | inactive | inactive | inactive | inactive
26 | Cc1cc(O)ccc1Cl | inactive | inactive | inactive | inactive | inactive | inactive | inactive | inactive | inactive | inactive
